Results on 86 sequences are retold here after the supplement of paper PMC3334620.

In all, about 33,000 sequences were measured (“E-score (-0.5 to 0.5)”: median about -0.036, highest 2% from about 0.37 on). For the sample, the highest values were picked, then their nearest neighbours and some sequences at random.

For this assay, the target named is T1, Yer064c (UniProt P40041).
T1 sequence: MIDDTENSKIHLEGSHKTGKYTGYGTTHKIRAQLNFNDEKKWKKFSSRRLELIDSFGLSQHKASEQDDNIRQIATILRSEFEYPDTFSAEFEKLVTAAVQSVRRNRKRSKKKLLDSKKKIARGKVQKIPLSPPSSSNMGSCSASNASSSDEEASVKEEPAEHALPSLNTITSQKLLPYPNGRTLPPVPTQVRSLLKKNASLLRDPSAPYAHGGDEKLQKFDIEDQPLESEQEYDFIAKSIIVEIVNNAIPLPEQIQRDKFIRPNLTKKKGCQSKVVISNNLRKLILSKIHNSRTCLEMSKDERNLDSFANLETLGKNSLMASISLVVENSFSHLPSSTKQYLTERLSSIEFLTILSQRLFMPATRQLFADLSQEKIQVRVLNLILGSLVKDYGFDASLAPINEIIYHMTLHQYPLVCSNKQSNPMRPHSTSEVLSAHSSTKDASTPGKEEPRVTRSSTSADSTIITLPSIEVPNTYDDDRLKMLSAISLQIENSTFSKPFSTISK
As to the kind of experiment: PBM E-score (8-mer binding enrichment) (E-score (-0.5 to 0.5)); higher = stronger / more preferred TF binding. The following applies: protein concentration: 200 nM; construct: GST-full length. The method in brief: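 Universal all-10-mer Agilent arrays, fresh or stripped once, were converted to double-stranded form by primer extension. GST-tagged yeast transcription factors from PURExpress in vitro transcription/translation, full-length or DNA-binding domain only, were applied at about 100-200 nM and detected with fluorescent anti-GST. After masliner normalisation, the Universal PBM Analysis Suite scored each ungapped eight-base word together with its reverse complement by E-score.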
On to ACTCTCAA, for which the “PBM E-score” value is 0.257.

Consider AGTAAGTC, for which the “PBM E-score” value was 0.354.

For GAGAGGGC, the “PBM E-score” value came out at -0.203.

As for ACTCAGGG, the “PBM E-score” value is 0.311.

As to AAGTGATT, the “PBM E-score” value amounted to 0.394.

Consider CGACTCAC, for which the “PBM E-score” value came to 0.468.

In the case of AGATAGTG, the “PBM E-score” value was found to be 0.0368.

Turning to ACGCCGCT, the “PBM E-score” value is -0.119.

For the sequence GAGACTCA, the “PBM E-score” value worked out at 0.467.

Turning to GTTAATAA, the “PBM E-score” value was 0.117.

Regarding AGTAGTCG, the “PBM E-score” value was determined as 0.381.

CTGACTAC: the “PBM E-score” value turned out to be 0.469.

Turning to AGAGTCTG, the “PBM E-score” value was 0.147.

GCTCATCC: the “PBM E-score” value is -0.0652.

As for GGCAGCAA, the “PBM E-score” value was -0.355.

Consider ACCCCTAA, for which the “PBM E-score” value is -0.0884.

Consider ATAATCAT, for which the “PBM E-score” value amounted to 0.45.

As for CGACTCCA, the “PBM E-score” value amounted to 0.378.

For GAAAGTCA, the “PBM E-score” value was found to be 0.428.

On to AATGCCCT, for which the “PBM E-score” value is -0.232.

Consider GGTCATAA, for which the “PBM E-score” value is 0.081.

For the sequence AGTCAGGA, the “PBM E-score” value came out at 0.417.

With CACTCCCC, the “PBM E-score” value is -0.147.

Consider TCGACCAA, for which the “PBM E-score” value was -0.188.

As to CGTACGTC, the “PBM E-score” value was -0.241.

Take ACCAGTCT: the “PBM E-score” value was 0.0632.

Consider GTAGTAAA, for which the “PBM E-score” value is 0.107.

For the sequence GATCATGC, the “PBM E-score” value is 0.134.

As to TTAGTGAA, the “PBM E-score” value stood at 0.178.

In the case of ACAAGACG, the “PBM E-score” value worked out at -0.027.

As to GGTCACGA, the “PBM E-score” value was 0.0181.

Turning to AGTGGGCC, the “PBM E-score” value was -0.307.

Regarding GACTCTTA, the “PBM E-score” value stood at 0.428.

In the case of AAAAGGAT, the “PBM E-score” value is -0.0899.

In the case of AAGTCATA, the “PBM E-score” value amounted to 0.46.

Consider ATTCACTG, for which the “PBM E-score” value is 0.138.

As for GAAATCAC, the “PBM E-score” value came to 0.347.

For ATGCCGAG, the “PBM E-score” value worked out at -0.0321.

For AATCACCA, the “PBM E-score” value was 0.374.

For ACTAGTCA, the “PBM E-score” value was 0.456.

Regarding ATCCGTTG, the “PBM E-score” value turned out to be -0.037.

On to CACTCTCA, for which the “PBM E-score” value is -0.0477.

Take GACTAGTA: the “PBM E-score” value amounted to 0.391.

For the sequence CGCACATC, the “PBM E-score” value worked out at 0.00301.

As to CCATTGAC, the “PBM E-score” value was 0.0546.

With ATACAAGC, the “PBM E-score” value is -0.123.

As to GCAACTGC, the “PBM E-score” value stood at -0.0982.

As to GAGAACGA, the “PBM E-score” value is -0.0613.

As to GGGCGCAC, the “PBM E-score” value is -0.321.

On to TTAGTCAA, for which the “PBM E-score” value is 0.464.

TGACTGCA: the “PBM E-score” value amounted to 0.404.

For the sequence CTAGCACA, the “PBM E-score” value worked out at -0.147.

In the case of ATTCAGCG, the “PBM E-score” value worked out at -0.0722.

In the case of CGTAATCA, the “PBM E-score” value is 0.42.

Consider AAAAACCT, for which the “PBM E-score” value was found to be 0.111.

Take ATTCACGG: the “PBM E-score” value was 0.196.

For GTGGCATA, the “PBM E-score” value is -0.194.

On to AATTCACC, for which the “PBM E-score” value was -0.0422.

Turning to CCACGTTC, the “PBM E-score” value is -0.218.

With TACTATGA, the “PBM E-score” value is 0.318.

GTTATGGA: the “PBM E-score” value amounted to -0.119.

Consider ACTCAAGG, for which the “PBM E-score” value was determined as 0.29.

Regarding GCCCTTAA, the “PBM E-score” value is -0.185.

Regarding CATTAGAC, the “PBM E-score” value was 0.0825.

On to CTGTAGAC, for which the “PBM E-score” value was 0.0599.

Turning to CCATGCCA, the “PBM E-score” value is -0.113.

For CGTCAACC, the “PBM E-score” value was -0.225.

As to GGCAATCA, the “PBM E-score” value is 0.283.

Turning to GTGCGGCA, the “PBM E-score” value worked out at -0.143.

Turning to CGTCAATA, the “PBM E-score” value is -0.192.

For the sequence ACTCATTG, the “PBM E-score” value turned out to be 0.382.

On to ATGGAAAG, for which the “PBM E-score” value is -0.0473.

Regarding CGCGCCCC, the “PBM E-score” value was -0.271.

In the case of CCTTAGAC, the “PBM E-score” value is 0.063.

Take AACGTAAT: the “PBM E-score” value was 0.023.

Regarding GACTCAAA, the “PBM E-score” value was determined as 0.48.

For AGCGTCCG, the “PBM E-score” value was -0.131.

With AAATGAAG, the “PBM E-score” value was 0.0192.

For the sequence CACTATCC, the “PBM E-score” value is -0.196.

Take CCAGACTC: the “PBM E-score” value was 0.206.

GCACCCCA: the “PBM E-score” value was -0.26.

With CCGGAGGC, the “PBM E-score” value was found to be -0.154.

Regarding AGGTAGTG, the “PBM E-score” value is -0.0767.

With AGGTAACG, the “PBM E-score” value is -0.0878.

For the sequence GAGCACGC, the “PBM E-score” value worked out at -0.163.

Take GGTCGCTA: the “PBM E-score” value was -0.197.
